Bioassay records deposited in PubChem by National Center for Advancing Translational Sciences (NCATS).
Vaccinia Venus = inhibitors of vaccinia virus (Venus reporter); Vaccinia virus Venus reporter expression, fluorescence; Potency, µM (highest dose often 36.5 µM), for inactives: top-dose activity change, negative = inhibition, actives largely listed as inhibitors; hit rate 0.46% among 330,000; calls by dose curve; tested in A549 cells; further: nearly all actives have a fitted effect of over 30% in size
AmpC inh no detg = AmpC beta-lactamase inhibition without detergent; AID 485341; AmpC nitrocefin hydrolysis, absorbance 480 nm, 0.0001% Triton; Potency, µM (highest dose often 57.1 µM), for inactives: at the top dose activity change, negative = inhibition, usual class: inhibitors; hit rate 0.52% among 330,000;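 further: plate controls were no compound for no effect and no enzyme for full effect; nearly all actives have a fitted effect of over 20% in size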
Target sequence (P00811 whole entry, looked up): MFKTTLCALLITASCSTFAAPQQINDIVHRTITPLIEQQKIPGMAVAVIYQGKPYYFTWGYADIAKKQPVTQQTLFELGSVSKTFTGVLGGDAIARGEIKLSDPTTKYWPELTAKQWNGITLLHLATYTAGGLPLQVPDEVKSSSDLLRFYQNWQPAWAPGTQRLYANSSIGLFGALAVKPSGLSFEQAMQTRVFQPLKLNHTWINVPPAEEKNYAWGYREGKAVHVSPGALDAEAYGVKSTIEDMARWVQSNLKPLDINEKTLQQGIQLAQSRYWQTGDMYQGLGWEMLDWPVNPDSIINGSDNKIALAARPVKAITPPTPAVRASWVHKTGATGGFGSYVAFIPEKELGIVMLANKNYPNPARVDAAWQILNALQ
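AmpC (5.3 nM in the dispensed reagent) in 20 mM phosphate pH 7.0 with 0.01% (detergent screen) or 0.0001% Triton X-100 was preincubated with compounds for 15 min at room temperature. Nitrocefin was then added from an 800 uM solution, and hydrolysis was followed at 480 nm.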
VACV mCherry inh = inhibitors of vaccinia virus infection (mCherry reporter signal); Vaccinia virus mCherry reporter infection, fluorescence; Potency, µM (titrated, usually from 36.5 µM), without a hit: at the highest dose activity change, negative = inhibition, most hits filed as inhibitors; hit rate 0.63% among 310,000; calls by dose curve; tested in A549 cells; further: nearly all actives have a fitted effect of over 35% in size
AmpC inh detg = blocks E. coli AmpC beta-lactamase in detergent assay; P00811; hit rate 0.041% among 370,000; Potency, µM (doses to about 114 µM), for the others: at the highest dose activity change, negative = inhibition, most hits filed as inhibitors; AmpC hydrolysis of nitrocefin, absorbance 480 nm, 0.01% Triton;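 further: 0% = no-compound wells and -100% = no-enzyme wells; nearly all actives have a fitted effect of over 25% in size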
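AmpC (5.3 nM in the dispensed reagent) in 20 mM phosphate pH 7.0 with 0.01% (detergent screen) or 0.0001% Triton X-100 was preincubated with compounds for 15 min at room temperature. Nitrocefin was then added from an 800 uM solution, and hydrolysis was followed at 480 nm.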
The depositor's hits bear a star; i = inactive; ? = inconclusive; / = no result given. An excerpt weighted towards active compounds, which were near 1.1% of everything screened. Unless noted, the call rests on the fitted dose curve; in most records, active means well fitted curve in the direction sought with a large enough effect; inconclusive means small, poorly fitted or top-dose-only effect, or another doubt; inactive means no such curve, though single readings can be large; an effect the other way counts as inactive or inconclusive. Unless noted, on the % scale 0 is the no-effect control and ±100 the full control effect; potency means the concentration at half of the fitted maximal effect.

SMILES	Vaccinia Venus	AmpC inh no detg	VACV mCherry inh	AmpC inh detg
CCCCCCC(=O)Nc1nc(C)c(-c2csc(Nc3ccc(Cl)cc3)n2)s1	?	-46.2%	5.01µM*	0.0%
CCN(c1ccc(C(O)(C(=O)OC)C(F)(F)F)cc1)S(=O)(=O)c1ccccc1 (stereo unspecified)	-22.4%	13.7%	-0.1%	-13.5%
CC(=O)NCCNc1nc(NC(C)C)nc2cc(-c3ccccc3)sc12	-19.5%	/	8.3%	/
O=C(C[n+]1cccc(Br)c1)c1ccc(Br)cc1	-14.5%	/	i	/
Nc1ccc2oc(-c3ccccc3Cl)cc(=O)c2c1O	0.891µM*	-26.3%	0.794µM*	-4.2%
Cc1ccc(Cl)cc1Nc1nc(-c2sc(NC(=O)c3ccco3)nc2C)cs1	?	-42.9%	?	-14.9%
COc1cc(C2c3cc4c(cc3C(O)C3COC(=O)C23)OCO4)cc(OC)c1O (stereo unspecified)	?	/	14.1µM*	/
CCc1ccccc1N(C)C(=O)c1cc2c(=O)oc3ccccc3c2s1	2.51µM*	/	-9.0%	-7.4%
O=c1cc2oc3cc(O)c(O)cc3c(-c3ccccc3O)c-2cc1O	i	15.8µM*	319.6%	1.1%
CCCCOc1ccc(CCN)cc1Cl	-6.1%	-1.1%	-17.3%	-12.2%
CCCn1nnc(NC(=S)NC(=O)Cc2ccccc2)n1	?	104.1%	2.24µM*	?
CC[C@@H](C)[C@@H](N)C1=N[C@H](C(=O)N[C@@H](CC(C)C)C(=O)N[C@@H](CCC(=O)O)C(=O)N[C@@H](C(=O)N[C@@H]2CCCCNC(=O)[C@@H](CC(N)=O)NC(=O)[C@@H](CC(=O)O)NC(=O)[C@@H](Cc3cnc[nH]3)NC(=O)[C@@H](Cc3ccccc3)NC(=O)[C@@H]([C@H](C)CC)NC(=O)[C@@H](CCCN)NC2=O)[C@@H](C)CC)CS1	?	/	i	/
Cc1cc(C)cc(NS(=O)(=O)c2ccc3[nH]cc(C(=O)NCc4ccco4)c(=O)c3c2)c1	11.2µM*	15.8µM*	10µM*	-9.7%
Cc1ccc(-c2nc(SCC(=O)N3CCc4ccccc43)c3c(=O)n(C)c(=O)n(C)c3n2)cc1	-10.0%	/	1.1%	1.4%
Cc1ccc(N2C(=O)[C@@H]3[C@H](C2=O)[C@H]2C=C(C(=O)c4ccccc4)C=CN2[C@@H]3C(=O)c2ccc(Cl)cc2)cc1	-8.9%	-33.4%	i	-10.8%
O=C(COc1ccc([N+](=O)[O-])cc1)Nc1nc(-c2ccccn2)cs1	?	-11.9%	5.62µM*	0.0%
CC(=O)c1ccc(NC(=O)c2cc3sccc3n2Cc2ccc(F)cc2)cc1	-11.1%	/	-13.2%	13.2%
COc1ccc(CS(=O)(=O)/C(Cl)=C(/Cl)C(=O)Nc2ccc(OC)nc2)cc1	10µM*	-5.8%	/	-13.6%
CC(C)CC(OC(=O)c1ccco1)C(=O)NC1CCCCC1 (stereo unspecified)	-15.9%	13.3%	i	31.6µM*
COc1cc2nc(CCc3nc4cc(OC)c(OC)cc4[nH]3)[nH]c2cc1OC	-2.9%	/	i	/
Cc1ccc(S(=O)(=O)Oc2ccccc2/C=N/NC(N)=S)cc1	1.26µM*	-11.5%	?	-1.4%
OC1(c2cccnc2)CCN(Cc2ccc3c(c2)CN(Cc2cccc(C(F)(F)F)c2)CCO3)CC1	-23.5%	/	-27.4%	/
Cc1cc(C)cc(NS(=O)(=O)c2ccc3[nH]cc(C(=O)NCc4ccccc4Cl)c(=O)c3c2)c1	-23.3%	/	-16.2%	-1.9%
Cc1ccc2c(/C=C/c3c[nH]c4ccccc34)ccnc2c1C	17.9%	/	-15.0%	/
CN1CCCC(CNC(=O)c2cnn(-c3ncc4c(n3)-c3ccccc3CC4)c2C2CC2)C1 (stereo unspecified)	-1.2%	/	-19.4%	/
SMILES	Vaccinia Venus	AmpC inh no detg	VACV mCherry inh	AmpC inh detg
COc1ccc(CN2CCC3(CCC(CNC(=O)c4ccco4)O3)CC2)c(OC)c1C (stereo unspecified)	-15.6%	/	-2.9%	/
COc1ccc(C(=O)Oc2ccc(/C=N/NC(=O)c3ccccc3OC)cc2[N+](=O)[O-])cc1	-12.9%	-7.5%	-25.1%	0.1%
C[C@]12c3[nH]c4ccc(Cl)cc4c3CCN1C(=O)[C@@H](CC(=O)NCC13CC4CC(CC(C4)C1)C3)C[C@@H]2C(=O)N1CCCCC1	?	-18.9%	28.2µM*	/
O=C(N/N=C/c1c(O)ccc2ccccc12)c1ccc(Br)o1	?	-44.5%	2.82µM*	?
COc1ccc(Cl)cc1NC(=O)c1cnc2n(c1=O)CCS2	?	-8.7%	2.24µM*	?
Cn1c(=O)cc(OCC(=O)N2CCN(C3CCCCC3)CC2)c2ccccc21	1.3%	0.891µM*	-0.2%	?
CCCN1CNc2c(c(=O)[nH]c(=S)n2CCc2cc(C)cc(C)c2)C1	-23.5%	/	i	/
COc1cc(-c2cc(NC=O)c3ncc(-c4ccc(C(C)=O)cc4)n3c2)ccc1O	11.2µM*	/	10µM*	/
Brc1cc2c(cc1Br)OCCOCCOCCOCCO2	6.2%	92.0%	i	1.4%
C=C(C(=O)c1ccccc1)C(NC(C)(C)C)c1ccccc1 (stereo unspecified)	?	/	17.8µM*	/
O=C(O)CSc1cc(NS(=O)(=O)c2ccc(Cl)cc2)c2ccccc2c1O	?	-45.8%	14.1µM*	4.7%
Nc1ncnc2c1ccn2[C@@H]1O[C@H](CO)[C@@H](O)[C@H]1O	1.78µM*	/	1.41µM*	/
O=Nc1c(O)c2ccccc2c2ccccc12	10µM*	/	?	/
CCc1ccc(C(=O)C[N+]2(C)CCOCC2)cc1	-6.1%	/	-13.8%	/
Cn1cccc1Cc1nnc(SCC(=O)N2CCCCCC2)n1-c1ccc(F)cc1	-7.6%	89.2%	-10.0%	-2.4%
CC(=O)Nc1cc(-c2cccnc2)cn2c(-c3cccc(C(F)(F)F)c3)cnc12	12.6µM*	/	10µM*	/
O=C(O)CN1C(=O)/C(=C\c2cc(Br)ccc2OCc2ccccc2Cl)SC1=S	-3.2%	-40.9%	i	?
CCC(SC1=NCCS1)C(=O)Nc1nnc(-c2ccccc2OC)s1 (stereo unspecified)	?	10µM*	?	0.7%
O=C(CCl)N1N=C(c2ccco2)CC1c1cccs1 (stereo unspecified)	?	-20.3%	8.91µM*	-8.7%
COc1ccc(-c2ccc(C(=O)NCC3Cc4cccc(-c5nc(C)cnc5C)c4O3)o2)cc1 (stereo unspecified)	5.4%	/	-12.5%	/
COc1cccc(OC)c1CN1CCC2(CCC(CNC(=O)c3ccccc3)O2)CC1 (stereo unspecified)	2.8%	/	-13.4%	/
O=C(/C=C/c1ccc(Br)cc1)Nc1ccc(S(=O)(=O)Nc2ncccn2)cc1	/	-27.6%	/	-1.2%
COC(=O)[C@]1(C)CC[C@@]2(C)CC[C@@]3(C)C4=CCc5c(cc(O)c(O)c5C)[C@]4(C)CC[C@@]3(C)C2C1 (stereo partly specified)	1.6%	/	20.4%	/
CC(C)(CO)NC(=O)c1cnn(-c2ncc3c(n2)-c2ccccc2CC3)c1C1CC1	-7.6%	/	-13.6%	/
O=C(Nc1ccccc1)c1cc2ccccc2c(=O)s1	-2.8%	-19.3%	-6.3%	89.1µM*
COc1cccc(CN2Cc3cccc4c3[C@H](C=CC4)CC2=O)c1	-22.0%	/	-2.8%	/
Cc1ccc(NC(=O)/C(C#N)=C/c2cn(CC(=O)NCc3ccco3)c3ccccc23)cc1C	1.3%	-5.9%	-11.9%	-0.2%
CCC1CCCCN1C(=O)COc1cc(=O)n(C)c2ccccc12 (stereo unspecified)	4.8%	-8.7%	-7.9%	-19.5%
